Reference: the supplement of paper PMC7156485
± gives the standard deviation of the averaged measurements.

Tests used:
Settings in all cases: concentration: 10 µM; 24 h
HCC1569 [1] = test: cell number relative to DMSO (% of DMSO); higher = more cells (less growth inhibition / toxicity)
Method in brief: (§1)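 In 384-well plates holding 800 HCC1569 or TDF cells per well in RPMI with 10% FBS, compounds were tested at 10 µM for 24 h at 37 °C in triplicate. Fixation used 3.7% formaldehyde. Staining used a rabbit anti-H1.0 antibody with an AlexaFluor 647 secondary, plus DAPI. Each value, H1.0 nuclear intensity or cell number, is a median of replicates shown as percent of the plate control, and HCC1569 values were smoothed for positional effects.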

TDF [2] = test: as above
Method in brief: as §1

TDF [3] = test: H1.0 immunofluorescence intensity relative to DMSO (% of DMSO); higher = stronger H1.0 induction, active = 120 or more
Method in brief: as §1

HCC1569 [4] = test: H1.0 immunofluorescence intensity relative to DMSO (% of DMSO); higher = stronger H1.0 induction, active = 140 or more
Method in brief: as §1
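Wherever H1.0 immunofluorescence intensity relative to DMSO is given: TDF is a line of transformed human dermal fibroblasts of mesenchymal origin.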
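Wherever cell number relative to DMSO is given: TDF denotes transformed human dermal fibroblasts of mesenchymal origin.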

Structure (SMILES)	cell number (HCC1569 [1])	cell number (TDF [2])	H1.0 immunofluorescence intensity (TDF [3])	H1.0 immunofluorescence intensity (HCC1569 [4])
Cc1cn(C2CC(N=[N+]=[N-])C(CO)O2)c(=O)[nH]c1=O (stereo not given) [3'-Azido-3'-deoxythymidine]	104.8 ± 0.49	101 ± 7.6	96.8 (inactive)	97.8 (inactive)
C=CCc1ccc(O)c(-c2cc(CC=C)ccc2O)c1 [Magnolol]	98	98.2	91.7 (inactive)	83 (inactive)
CCCC1OC2CC3C4CCC5=CC(=O)C=CC5(C)C4C(O)CC3(C)C2(C(=O)CO)O1 (stereo not given) [Budesonide]	97.2	94.1	82 (inactive)	96.4 (inactive)
Nc1ccc(CCNc2ncnc3c2ncn3C2OC(CO)C(O)C2O)cc1 (stereo not given) [N6-2-(4-Aminophenyl)ethyladenosine]	101	109	85.9 (inactive)	94 (inactive)
Cc1cc(Nc2ncc3cc(-c4c(Cl)cccc4Cl)c(=O)n(C)c3n2)ccc1F	36.3	7.32	201 (active)	187 (active)
Cl.Cl.NCCNc1ncc(C(N)=O)c(Nc2cccc(C(F)(F)F)c2)n1.O.O [Syk Inhibitor II]	82.1	84.7	88.2 (inactive)	148 (active)
O=C(CCCN1CCN(c2ccccn2)CC1)c1ccc(F)cc1 [Azaperone]	98.6	112	96.7 (inactive)	103 (inactive)
CCOc1ccc(C(Nc2ccccn2)c2ccc3ccc(C)nc3c2O)cc1C (stereo not given)	87.7	84.1	94.8 (inactive)	115 (inactive)
CC(=O)CC/C=C(\C)CC/C=C(\C)CC/C=C(\C)CCC=C(C)C	100	96.2	104 (inactive)	105 (inactive)
NC1CCN(O)C1=O (racemic)	101	104	84.3 (inactive)	82.9 (inactive)
O=c1oc2ccccc2c(O)c1Cc1c(O)c2ccccc2oc1=O [Dicoumarol]	99.6	94.5	99 (inactive)	98.4 (inactive)
COc1cc(C(=O)OCCCN2CCCN(CCCOC(=O)c3cc(OC)c(OC)c(OC)c3)CC2)cc(OC)c1OC [Dilazep]	107	93.1	103 (inactive)	91.6 (inactive)
Oc1cc(O)cc(C=Cc2ccc(O)c(O)c2)c1 [Piceatannol]	90.4 ± 5.3	93.7 ± 4.5	97.2 (inactive)	114 (inactive)
O=S(=O)(c1cccc2cnccc12)N1CCCNCC1	107	102	88 (inactive)	98.2 (inactive)
Nc1nc2ccc(Cl)cc2c2nc(-c3ccco3)nn12	99.2	102	96 (inactive)	118 (inactive)
Cc1[nH]c2ccccc2c1CCNC(=O)c1ccccc1F [2-fluoro-N-[2-(2-methyl-1H-indol-3-yl)ethyl]benzamide]	100	106	110 (inactive)	93.6 (inactive)
CCCCCC=CCC(O)C=CC=CC=CC(O)CCCC(=O)O [5(S),12(S)-DIHETE all trans]	101	106	93.5 (inactive)	95 (inactive)
COc1ccc(-c2cc(=O)c3c(OC)c(OC)c(OC)cc3o2)cc1OC [Sinensetine]	101	99.8	93.9 (inactive)	93.6 (inactive)
CCCCCC=CCC=CCC=CCC=CCCCC(=O)OC(COCCCCCCCCCCCCCCCC)COP(=O)([O-])OCC[N+](C)(C)C (stereo not given) [Arachidonyl-PAF]	98	100	93 (inactive)	93.4 (inactive)
COC(=O)C1C(O)CCC2CN3CCc4c([nH]c5ccccc45)C3CC21.Cl (stereo not given)	102 ± 5.1	107 ± 3.6	91.2 (inactive)	100 (inactive)
CN(C)CCC(CSc1ccccc1)Nc1ccc(S(=O)(=O)NC(=O)c2ccc(N3CCN(Cc4ccccc4-c4ccc(Cl)cc4)CC3)cc2)cc1[N+](=O)[O-] (stereo not given)	30.5	106	110 (inactive)	129 (inactive)
O=C(c1ccc(Cl)c(S(=O)(=O)NCC2CCCO2)c1)N1CCN(c2ncccn2)CC1 (stereo not given) [Adenosine Kinase Inhibitor]	86.3	103	89.5 (inactive)	116 (inactive)
O=C1CC(c2ccc(O)c(O)c2)Oc2c1ccc(OC1OC(CO)C(O)C(O)C1O)c2O (stereo not given) [Flavanomarein]	102	98.6	94.9 (inactive)	99.9 (inactive)
O=C(O)C(=S)Cc1ccc(I)cc1 [(2Z)-3-(4-iodophenyl)-2-sulfanyl-2-propenoic acid]	106	104	95.6 (inactive)	94.8 (inactive)
NC(=O)c1nnn(Cc2cc(Cl)c(C(=O)c3ccc(Cl)cc3)c(Cl)c2)c1N	75	73.8	95.5 (inactive)	151 (active)

Structure (SMILES)	cell number (HCC1569 [1])	cell number (TDF [2])	H1.0 immunofluorescence intensity (TDF [3])	H1.0 immunofluorescence intensity (HCC1569 [4])
COc1ccccc1CNCCCCCCNCCCCCCCCNCCCCCCNCc1ccccc1OC.Cl.Cl.Cl.Cl [Methoctramine tetrahydrochloride]	104	87.6	103 (inactive)	98 (inactive)
O=C1NCCc2[nH]c(-c3ccncc3)cc21 [Cdc7/Cdk9 Inhibitor]	58.9	35.3	111 (inactive)	115 (inactive)
CC(Cc1ccccc1)(NC(=O)CN)c1ccccc1.Cl (stereo not given)	97.7	107	103 (inactive)	91.3 (inactive)
c1cc(OCCN2CCCCC2)cc(-c2n[nH]c3ccc(-c4ncn[nH]4)cc23)c1	88.3	107	84.6 (inactive)	115 (inactive)
Cc1[nH]c(C=C2C(=O)Nc3ccc(S(=O)(=O)Cc4c(Cl)cccc4Cl)cc32)c(C)c1C(=O)N1CCCC1CN1CCCC1 (stereo not given)	75.3	22.8	133 (active)	204 (active)
Cc1ccc(F)c(NC(=O)Nc2ccc(-c3cccc4[nH]nc(N)c34)cc2)c1	92.4	90.1	101 (inactive)	101 (inactive)
CCCCCC(O)C=CC=CC=CC(O)CC=CCCCC(=O)O [8(R),15(S)-DIHETE all trans]	102	107	91.4 (inactive)	98.4 (inactive)
C=CC1(C)CCC2C(=CCC3C(C)(C(=O)O)CCCC23C)C1 (stereo not drawn) [(4alpha,13alpha)-pimara-7,15-dien-18-oic acid]	102	101	99 (inactive)	86.6 (inactive)
O=c1c(-c2ccc(O)cc2)coc2cc(OC3OC(CO)C(O)C(O)C3O)ccc12 (stereo not given) [Daidzin]	95.7	108	94.8 (inactive)	89.9 (inactive)
CCCCCCCCC=CCC=CCC=CCCCC(=O)O [5(Z), 8(Z), 11(Z)-Eicosatrienoic Acid]	102 ± 2.9	105 ± 7.9	98.1 (inactive)	97.8 (inactive)
CCCCCC(O)C=CC1C2CC(CO2)C1CC=CCCCC(=O)O (stereo not given)	102	107	93.7 (inactive)	99.9 (inactive)
CCCCN(CCCC)CC(O)c1cc(Cl)cc2c1-c1ccc(Cl)cc1/C2=C/c1ccc(Cl)cc1 (stereo not given)	103	108	90.7 (inactive)	104 (inactive)
COc1ccc(S(=O)(=O)Nc2cc(Cl)cc(Cl)c2OC)cc1N1CCNCC1.Cl	100	100	93.4 (inactive)	99.9 (inactive)
CC(C)(C)NCC(O)c1ccc(O)c(CO)c1 (stereo not given) [Salbutamol]	99.7	99.3	95.9 (inactive)	101 (inactive)
CCOC(=O)[C@@H](N)CCC(=O)N[C@@H](CSCc1ccccc1)C(=O)N[C@@H](C(=O)OCC)c1ccccc1	97.6	100	92.9 (inactive)	109 (inactive)
CCN(CC)CCCC(C)Nc1ccnc2cc(Cl)ccc12 (stereo not given) [Chloroquine]	101	99.6	98.2 (inactive)	93.6 (inactive)
CC(N)=NCCC[C@H](N)C(=O)O.Cl [L-N5-(1-Iminoethyl)ornithine hydrochloride]	101	108	92.8 (inactive)	93.3 (inactive)
CCCCCCCCC=CCCCCCCCC(N)=O [9,10-Octadecenoamide]	98.5	103	94.7 (inactive)	102 (inactive)
COc1cc2nc(N3CCN(C(=O)C4=CC5C=CC4CC5)CC3)nc(N)c2cc1OC (stereo not given) [Prazobind]	101	102	95.3 (inactive)	93.2 (inactive)
Br.Br.N=C(N)SCCN [2-(2-Aminoethyl)isothiourea dihydrobromide]	99.2	85.8	96.9 (inactive)	99.7 (inactive)
NC1CCCCC1N.O=C([O-])C(=O)[O-].[Pt+2] (stereo not given) [Oxaliplatin]	87.5 ± 5.5	87.2 ± 18	97.9 (inactive)	121 (inactive)
COc1cc(NC(C)CCCN)c2ncccc2c1 (stereo not given) [Primaquine]	102	104	96.2 (inactive)	113 (inactive)
Cl.NC(N)=NC(N)=Nc1cccc(Cl)c1 [1-(m-Chlorophenyl)-biguanide hydrochloride]	102	97.2	93.4 (inactive)	97.1 (inactive)
N#CC(=Cc1ccc(O)c(O)c1)C(=O)NCc1ccccc1 [Tyrphostin AG 490]	94.5	107	88.7 (inactive)	99.7 (inactive)
CCOC(=O)C(CCc1ccccc1)NC(C)C(=O)N1Cc2ccccc2CC1C(=O)O (stereo not given) [Quinapril]	102	101	101 (inactive)	101 (inactive)
